The supplement of paper PMC10981050
“And” between values parts separate entries of the source, which are not always exact repeats. Equal values may be shown once. Where a name gives a salt, the structure may show the parent alone.

Legend:
Assay in all cases: cell viability relative to vehicle control; higher = less cytotoxic
Details in all cases: 10 µM
K562 = test system: K562
How it was run: (§1)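 After removal of identity-inconsistent compounds, the Selleck bioactive, kinase and epigenetic probe libraries were screened on CRISPR-edited mutant clones and isogenic wild-type clones of four leukaemia lines. Plates were 384-well, each well holding 2000 cells in 50 µL medium and receiving a single 10 µM acoustically dispensed dose. CellTiter-Glo luminescence was read 48 h later, after the supernatant was taken off. Genedata Screener was used to express viability as percent of the on-plate vehicle control.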

MARIMO = test system: MARIMO
How it was run: as §1

MOLM14 = test system: MOLM14
How it was run: as §1

OCI-AML2 = test system: OCI-AML2
How it was run: as §1

Row | SMILES | cell viability (K562; SRSF2 genotype: SRSF2 P95H/wt) | cell viability (K562; SRSF2 genotype: SRSF2 wt/wt) [%] | cell viability (MARIMO; SRSF2 genotype: SRSF2 P95H/wt) [%] | cell viability (MARIMO; SRSF2 genotype: SRSF2 wt/wt) [%] | cell viability (MOLM14; SRSF2 genotype: SRSF2 P95H/wt) [%] | cell viability (MOLM14; SRSF2 genotype: SRSF2 wt/wt) [%] | cell viability (OCI-AML2; SRSF2 genotype: P95H/wt) [%] | cell viability (OCI-AML2; SRSF2 genotype: wt/wt) [%]
1 | NC(=O)c1ncn([C@@H]2O[C@H](CO)[C@@H](O)[C@H]2O)c1N [AICAR (Acadesine)] | 109% and 107% | 109 | 101 | 110 | 107 | 118 | 93.1 | 105
2 | C[C@H]1O[C@@H](O[C@H]2CC[C@@]3(C)[C@@H](CC[C@]4(C)[C@@H]3C=C[C@]35OC[C@@]6(CCC(C)(C)C[C@H]63)[C@H](O)C[C@]54C)[C@]2(C)CO)[C@H](O)[C@@H](O[C@@H]2O[C@H](CO)[C@@H](O)[C@H](O)[C@H]2O)[C@H]1O [Saikosaponin D] | 6.69% and 0.65% | 0.4 | 14 | 3.54 | 0.86 | 0.86 | 10.2 | 12.9
3 | O=C(Nc1cccc2c(=O)cc(-c3nnn[nH]3)oc12)c1ccc(OCCCCc2ccccc2)cc1 [Pranlukast] | 103% | 104 | 106 | 114 | 101 | 104 | 105 | 113
4 | COc1ccccc1S(=O)(=O)Nc1ccc2c(c1)CN(C)C(=O)N2 | 81.5% and 75.9% | 76.5 | 48.9 | 46.6 | 33.4 | 34.5 | 27.1 | 40.2
5 | NS(=O)(=O)c1cc(Cl)c(Cl)c(S(N)(=O)=O)c1 [Dichlorphenamide (Diclofenamide)] | 108% and 97% | 95.9 | 91.9 | 102 | 105 | 99.6 | 93.4 | 103
6 | CCCCCCCCCCCCCCCc1cccc(O)c1C(=O)O [Anacardic Acid] | 88.9% and 86.6% | 84.8 | 81.7 | 86.7 | 86.3 | 82.9 | 87.5 | 83.5
7 | O=C(O)COCCN1CCN(C(c2ccccc2)c2ccc(Cl)cc2)CC1 (stereo not drawn) [Cetirizine Dihydrochloride] | 94.7% and 100% | 98.7 | 95 | 93.1 | 94.2 | 100 | 103 | 101
8 | CS(=O)(=O)Nc1cc2occ(NC=O)c(=O)c2cc1Oc1ccccc1 [Iguratimod] | 107% and 95.3% | 110 | 107 | 107 | 99.1 | 108 | 117 | 123
9 | Cn1c(=O)cc(C(=O)Nc2ccc3c(c2)OCCO3)c2ccccc21 | 97.4% and 96% | 94 | 99 | 104 | 102 | 100 | 93.4 | 101
10 | COc1cc2ncnc(Nc3cccc(Cl)c3)c2cc1OC [AG-1478 (Tyrphostin AG-1478)] | 75% and 83.2% | 76.4 | 81.7 | 90 | 59.7 | 67.6 | 58 | 62.2
11 | C[C@H](NCc1ccc(OCc2cccc(F)c2)cc1)C(N)=O | 102% | 99.9 | 105 | 102 | 98.2 | 98.2 | 115 | 106
12 | CCC(=O)O[C@]1(C(=O)CCl)[C@@H](C)C[C@H]2[C@@H]3C[C@H](F)C4=CC(=O)C=C[C@]4(C)[C@@]3(F)[C@@H](O)C[C@@]21C [Halobetasol Propionate] | 92.5% and 97.2% | 89 | 101 | 98.1 | 76.3 | 85.8 | 99.3 | 105
13 | COc1ccc2c(c1O)-c1c(O)c(OC)cc3c1[C@H](C2)[N+](C)(C)CC3 [Magnoflorinechloride] | 99.2% and 99.7% | 98.2 | 99.4 | 103 | 103 | 102 | 93.8 | 98.7
14 | CCN(CC)CC(=O)Nc1c(C)cccc1C [Lidocaine hydrochloride] | 102% and 103% | 106 | 101 | 107 | 99.3 | 102 | 100 | 97.1
15 | Nc1cccc(S(=O)(=O)N2CCCN(S(=O)(=O)c3ccc4c(c3)OCCO4)CC2)c1 | 90.8% and 101% | 101 | 96.3 | 98.8 | 90.5 | 97.7 | 101 | 97.5
16 | Cc1cc(O)c(-c2ccc([C@@H](C)CN(C)C)cc2)c2c1[nH]c(=O)c1sccc12 | 9.34% and 22.8% | 14.7 | 1.85 | 1.17 | 0.25 | 0.22 | 0.39 | 7.84
17 | N#Cc1ccc(-c2c(-c3ncn[nH]3)sc(N3CCOCC3)c2C#N)c(F)c1 | 60.4% and 73.5% | 68.2 | 47.4 | 39 | 27.8 | 28.3 | 9.07 | 24
18 | CC(C)(C)NC(=O)[C@H]1CC[C@H]2[C@@H]3CC[C@H]4NC(=O)C=C[C@]4(C)[C@H]3CC[C@]12C [Finasteride] | 103% and 99% | 97.5 | 94.3 | 105 | 101 | 102 | 99.7 | 106
19 | COc1ccccc1N1CCN(CCN2C(=O)CC3(CCCC3)CC2=O)CC1 [BMY 7378 Dihydrochloride] | 98.9% and 100% | 91.1 | 95.3 | 106 | 99.9 | 95.2 | 89.4 | 105
20 | CC(C)[C@H](CO)Nc1nc(Nc2cccc(Cl)c2)c2ncn(C(C)C)c2n1 [Purvalanol A] | 82.5% and 94.9% | 85.1 | 72 | 83 | 41.2 | 33.9 | 47.6 | 54.3
21 | CCCc1cc(C)[nH]c(=O)c1CNC(=O)c1cc(-c2ccc(N3CCN(C)CC3)nc2)nc2c1cnn2C(C)C | 15.9% and 4.45% | 20.9 | 85.6 | 47.7 | 55.9 | 78.5 | 0.4 | 0.41
